Tb PYK inh: qHTS of Trypanosoma Brucei Inhibitors; 410,000 compounds, 0.12% hits; AID 624173, 2012; Potency, µM (doses to about 76.8 µM), for inactives: top-dose activity, negative = inhibition, hits mostly inhibitors; TbPYK enzyme, Kinase-Glo Plus ATP luminescence, 45 min; pyruvate kinase (Trypanosoma brucei), Q57TT1; further: on the % scale 0 is the no-effect control and ±100 the full control effect; nearly all actives have a fitted effect of over 50% in size
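Enzyme and substrate buffer are dispensed first and compound is pin-transferred. ADP at 130 uM final then starts the reaction, which runs 45 min at room temperature. Detection reagent is added for 10 min before luminescence is imaged.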
RE007 growth inh: qHTS Assay for Inhibitors of the HIV-1 protein Vpr. Potency, µM (series often up to 92.2 µM), without a hit: at the top dose activity change, negative = less growth, actives largely listed as inhibitors. 360,000 compounds, 0.21% hits. S. pombe RE007 Vpr strain, BacTiter-Glo ATP luminescence, 24 h; active means well fitted falling curve with a large enough effect; inconclusive means small, poorly fitted or top-dose-only effect; inactive means no such curve, though single readings can be large or run the other way; further: on the % scale 0 is the no-effect control and ±100 the full control effect; nearly all actives have a fitted effect of over 50% in size
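Fission yeast RE007 carrying one integrated HIV-1 vpr copy, seeded at OD 0.01 in PMG+AL medium with 23 nL pinned compound. Grown 24 h at 30 degrees; viability read by BacTiter-Glo luminescence after 5 min.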
Sm TGR block: qHTS Assay for the Inhibitors of Schistosoma Mansoni Peroxiredoxins | Schistosoma mansoni thioredoxin glutathione reductase (TGR), Q962Y6 | purified TGR, DTNB reduction, TNB absorbance 405 nm | Potency, µM (series often up to 114 µM), without a hit: at the top dose activity change, negative = inhibition, usual class: inhibitors | 360,000 compounds, 3% hits | AID 485364, 2010; further: on the % scale 0 is the no-effect control and ±100 the full control effect; nearly all actives have a fitted effect of over 60% in size
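First, TGR (20 nM dispensed) and NADPH were mixed with compound. Second, a 15 min room-temperature incubation followed. Third, further NADPH and then DTNB were added to start the reaction. Finally, TNB absorbance was monitored kinetically.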
SARS PLP yeast: qHTS of Yeast-based Assay for SARS-CoV PLP; S. cerevisiae expressing SARS-CoV PLpro, growth rescue; Potency, µM (titrated, usually from 32.9 µM), for the others: at the top dose activity, positive = growth rescue, most hits filed as activators; 330,000 compounds, 0.19% hits; AID 485353, 2010; calls by dose curve; further: 0% is about no effect; nearly all actives have a fitted effect of over 55% in size
NS1 function inh: qHTS Assay for Inhibitors of Influenza NS1 Protein Function | Potency, µM (doses to about 46.1 µM), for inactives: at the highest dose activity, positive = more growth | 270,000 compounds, 0.4% hits | AID 2326, 2010; calls by dose curve; further: actives are rising curves; nearly all actives have a fitted effect of over 50% in size
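OD600 was taken as the measure of yeast growth restored by compound in an NS1-expressing S. cerevisiae strain. Cells had been washed out of glucose medium and diluted 1:100 into galactose -URA medium, pH 6.0.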
LmPK inhibitor: qHTS Assay for Inhibitors of Leishmania Mexicana Pyruvate Kinase (LmPK); AID 1721, 2009; 290,000 compounds, 0.37% hits; Potency, µM (highest dose often 57.5 µM), for the others: at the highest dose activity change, negative = inhibition, most hits filed as inhibitors; purified LmPK, Kinase-Glo ATP luminescence, 1 h; Q27686; further: on the % scale 0 is the no-effect control and ±100 the full control effect
Target sequence (Q27686 whole entry, looked up): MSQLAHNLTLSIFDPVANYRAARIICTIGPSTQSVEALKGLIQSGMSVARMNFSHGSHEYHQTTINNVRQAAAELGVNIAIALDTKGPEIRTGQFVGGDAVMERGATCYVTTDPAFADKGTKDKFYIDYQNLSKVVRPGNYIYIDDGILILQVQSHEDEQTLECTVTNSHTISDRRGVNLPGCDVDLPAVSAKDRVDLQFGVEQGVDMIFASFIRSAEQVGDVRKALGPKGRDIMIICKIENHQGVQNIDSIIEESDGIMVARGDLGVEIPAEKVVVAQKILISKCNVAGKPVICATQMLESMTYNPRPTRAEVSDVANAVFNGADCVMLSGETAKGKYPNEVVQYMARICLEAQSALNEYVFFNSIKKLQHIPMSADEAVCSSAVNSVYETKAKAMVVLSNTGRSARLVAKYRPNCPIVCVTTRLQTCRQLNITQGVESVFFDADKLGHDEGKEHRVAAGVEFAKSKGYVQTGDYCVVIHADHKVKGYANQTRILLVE
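Purified LmPK (0.1 nM) with 0.5 mM PEP and 0.1 mM ADP in imidazole buffer pH 7.2 with MgCl2/KCl, 1 h at room temperature. ATP formed was read by luciferase luminescence and normalized to no-enzyme and uninhibited controls.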
An asterisk follows results filed as active; u = inconclusive; x = no result given; [ ] = dose if it differs, or a comment. In the library only some 3.3% were active in any assay of this set; here they are far more common. Unless noted, the call rests on the fitted dose curve; in most records, active means well fitted curve in the direction sought with a large enough effect; inconclusive means small, poorly fitted or top-dose-only effect, or another doubt; inactive means no such curve, though single readings can be large; an effect the other way counts as inactive or inconclusive. Potency means the concentration at half of the fitted maximal effect.

SMILES	Tb PYK inh	RE007 growth inh	Sm TGR block	SARS PLP yeast	NS1 function inh	LmPK inhibitor
CCOC(=O)/C(C#N)=C/c1ccc(OC)c(OC)c1	-1%	-20%	6%	-4%	4%	0%
CCN(C(=O)C=Cc1ccco1)c1ccccc1	-7%	24%	x	x	x	x
Cn1cccc([N+](=O)[O-])c1=O	-6%	-7%	x	x	x	x
Cc1cc(NC(=O)COc2cccc([N+](=O)[O-])c2)no1	-7%	-3%	45µM*	3%	24%	-7%
N=C(N)C(N=Nc1ccccc1)C(=N)N (configuration not stated)	x	x	x	x	-4%	x
CCN1C(=O)c2ccccc2C1Nc1cccc(OCCN2CCCCC2)c1 (configuration not stated)	0%	x	x	x	x	x
COc1cc(NC(=O)c2cnn(-c3cccc(F)c3)c2C2CCNCC2)cc(OC)c1OC	-4%	x	1%	x	x	x
Cc1cc(NS(=O)(=O)c2ccc(NC(NC(=O)C(C(F)(F)F)C(F)(F)F)(C(F)(F)F)C(F)(F)F)cc2)no1	-7%	-1%	13µM*	-20%	17%	2%
Nc1ncnc2c1ncn2[C@H]1O[C@@H](C(=O)OCCO)[C@@H](O)[C@H]1O	x	x	x	x	-3%	x
O=C(O)C1C2C=CC(O2)C1C(=O)NCc1ccc2c(c1)OCO2 (configuration not stated)	1%	-27%	u	-20%	1%	0%
O=C(Nc1ccccc1C(=O)N/N=C/c1ccncc1)c1ccccc1	u	8.9µM*	2%	-17%	x	25µM*
CCN(CC)CCCNC(=O)c1nn(C)c2c1CSc1ccccc1-2	-6%	x	6%	x	x	x
COc1ccc(-c2nc(CSCC(=O)NCCc3ccccc3)c(C)o2)cc1	4%	x	u	x	x	x
Cc1ccc(Cl)cc1N1C(=O)CC(Sc2ncccn2)C1=O (configuration not stated)	-6%	-1%	25µM*	-18%	-8%	-1%
O=C(CSCn1nnc2c(=O)[nH]c(Cc3ccc(F)cc3)nc21)Nc1cccc(C(F)(F)F)c1	7%	x	-3%	x	x	x
Cc1oc(-c2ccc(Cl)cc2)nc1CS(=O)CC(=O)NC1CCCCC1 (configuration not stated)	-1%	-7%	11µM*	1%	u	1%
COc1cc(NC(=O)CC2C(=O)N(c3cccc(C)c3)C(=O)N2Cc2ccco2)cc(OC)c1 (configuration not stated)	2%	x	50µM*	x	x	x
CC(=O)c1ccc(NC(=O)Nc2sc(NS(=O)(=O)c3ccccc3)nc2C)cc1	-4%	-14%	35µM*	2%	1%	4%
CCCC1C2CN(C(C)C)CC=C2C(C#N)=C(N)C1(C#N)C#N (configuration not stated)	-10%	-18%	18µM*	9%	-3%	-11%
CCOC(=O)C1=C(O)/C(=C/c2ccc(CNC(=O)C(=O)Nc3ccc(C)cc3)o2)N=C1C	-10%	1%	18µM*	-7%	22%	-4%
O=C(N/N=C/c1ccc([N+](=O)[O-])s1)C(O)c1ccccc1 (configuration not stated)	-2%	-8%	32µM*	-45%	-39%	-3%
CCOC(=O)C1=C(C)N=c2s/c(=C\c3ccc(O)c([N+](=O)[O-])c3)c(=O)n2C1c1ccccc1OC (configuration not stated)	-1%	20%	-10%	-10%	29%	-10%
Cc1ccc(-c2nc3c4ccccc4n(CC(=O)N4CCN(c5ccccc5F)CC4)c(=O)n3n2)cc1	0%	x	0%	x	x	x
O=S(=O)(CCN1C=CC(C(F)(F)F)=NCC1)c1ccc(Cl)cc1Cl	4%	-15%	25µM*	-1%	4%	-3%
CCCSc1nn2c(=O)c3ccccc3nc2s1	7%	u	-20%	-14%	-59%	14µM*
SMILES	Tb PYK inh	RE007 growth inh	Sm TGR block	SARS PLP yeast	NS1 function inh	LmPK inhibitor
Cc1ccc(NC(CC(=O)c2ccccc2)c2ccc(F)cc2)cc1 (configuration not stated)	1%	-22%	0%	4%	-10%	-4%
CNS(=O)(=O)c1cn(CC(=O)N2CCN(c3cc(C)ccc3C)CC2)cc1S(=O)(=O)NC	0%[15.4 µM]	x	-2%	x	x	x
O=C(c1csnn1)N1CCC2(CCCN(Cc3cc(C(F)(F)F)cc(C(F)(F)F)c3)C2)CC1	4%	x	x	x	x	x
COc1ccc(CCNC(=O)CS(=O)(=O)c2cn(CC(=O)N3CCOCC3)c3ccccc23)cc1OC	-20%	-9%	25µM*	4%	x	11%[11.5 µM]
CCOC(=O)c1sc(N(Cc2ccccc2)C(=O)CCl)nc1C	-11%	-2%	25µM*	-4%	-8%	0%
CCN(C(=O)Cn1c(=O)n(CCCS(=O)(=O)C2CCCCC2)c(=O)c2ccccc21)c1cccc(C)c1	-2%	x	3%	x	x	x
COc1ccccc1-c1c(-c2ccc(OCC(=O)NN)cc2O)n[nH]c1C(F)(F)F	0%	-3%	-4%	0%	u	-4%
COC(Cc1n[nH]c(=S)n1-c1ccccc1)OC	u	10%	12%	2%	3%	-4%
COc1cccc(NC(=S)NC(=O)c2cccnc2)c1	-7%	0%	11µM*	1%	-4%	-7%
Cc1cc(C)c(NC(=O)C(C)n2nc(-c3ccc(C)c(C)c3)ccc2=O)c(C)c1 (configuration not stated)	0%	x	1%	x	x	x
O=[N+]([O-])c1cc([N+](=O)[O-])c2nonc2c1Nc1ccccc1O	-1%	-16%	50µM*	-9%	-49%	7%
O=C(O)c1cccc(NC2=C(Cl)C(=O)c3ccccc3C2=O)c1	-3%	-9%	1.6µM*	-1%	x	-19%
CCOc1ccc(S(=O)(=O)NCC(c2ccco2)S(=O)(=O)c2ccc(C)cc2)cc1 (configuration not stated)	1%	x	0.32µM*	x	x	x
Clc1ccc(C2CC(c3ccco3)n3ncnc3N2)cc1Cl (configuration not stated)	-2%	5%	11µM*	18%	-5%	5%
O=c1c(-c2ccco2)[n+]([O-])c2ccccc2n1OCc1c(F)cccc1F	0%	7%	16µM*	-1%	2%	-1%
COc1ccc(NC(=O)CS(=O)(=O)c2cn(CC(=O)N3CCOCC3)c3ccccc23)cc1OC	u	-16%	-10%	1%	-1%	-1%
CCOC(=O)c1cc(-c2ccc(C)o2)nn1CCC#N	-9%	1%	18µM*	6%	3%	2%
O=[N+]([O-])c1cc(-c2nc(-c3ccccn3)no2)ccc1NCc1ccccc1	2%	x	0%	x	x	x

Screening results as filed in PubChem.
